SNCA viab count: cell viability loss counter-screen | HEK-293-SNCA-luc viability, GF-AFC fluorescence, 24 h | Potency, µM (series often up to 57.1 µM), without a hit: top-dose activity change, negative = cytotoxicity, actives largely listed as cytotoxic | AID 1671193 | actives 0.12% (n = 150,000);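 note: potency is the fitted concentration of half-maximal effect; 0% = DMSO-treated cells and -100% = medium-only wells without cells; nearly all actives have a fitted effect of over 30% in size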
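HEK-293-SNCA-luc cells (1500/well) plated 24 h, then exposed 24 h to a dilution series; GF-AFC added 30 min at 37C, fluorescence 405/540 nm; normalised to medium-only and DMSO wells, Hill fit.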
SNCA expr inhib: reduces expression of the alpha-synuclein gene; HEK-293 SNCA-luciferase knock-in, luminescence, 24 h; Potency, µM (doses to about 57.2 µM), for inactives: at the top dose activity change, negative = inhibition, usual class: inhibitors; actives 0.17% (n = 140,000); AID 1671194;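 note: potency is the fitted concentration of half-maximal effect; plate controls were DMSO cells for no effect and cell-free wells for full effect; nearly all actives have a fitted effect of over 45% in size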
IP6K1 inh: inhibitors of human IP6K1; actives 0.81% (n = 140,000); activity change, % (series mostly up to about 58 µM); IP6K1 kinase, ADP-Glo luminescence, 2 h; active compounds read low; Q92551; in the data active = activity change below about -25%; note: % is set by controls: 0 for no effect and ±100 for the full control effect
Target sequence (Q92551 whole entry, looked up): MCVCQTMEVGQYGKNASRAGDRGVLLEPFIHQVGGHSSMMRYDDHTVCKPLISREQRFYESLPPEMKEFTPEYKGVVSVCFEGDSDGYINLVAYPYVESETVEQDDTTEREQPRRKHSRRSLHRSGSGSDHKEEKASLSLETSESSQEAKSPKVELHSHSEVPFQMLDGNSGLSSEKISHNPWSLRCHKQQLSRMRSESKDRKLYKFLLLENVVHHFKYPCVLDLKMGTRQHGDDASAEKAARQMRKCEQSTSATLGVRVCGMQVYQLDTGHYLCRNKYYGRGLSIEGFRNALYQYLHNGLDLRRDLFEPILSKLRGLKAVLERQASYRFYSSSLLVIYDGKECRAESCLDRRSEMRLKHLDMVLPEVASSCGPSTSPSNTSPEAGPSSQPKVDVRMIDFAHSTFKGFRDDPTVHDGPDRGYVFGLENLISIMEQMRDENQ
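ADP-Glo luminescence measures ADP made by human IP6K1 during a 2 h RT reaction with ATP/IP6 (mix at 1.3 mM/130 uM); top library doses 57.5 and 19.1 uM final.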
KDM5B inh: KDM5B demethylase inhibition; Q9UGL1; KDM5B demethylase, FDH-coupled NADH fluorescence (FDH is formaldehyde dehydrogenase); Potency, µM (titrated, usually from 57.7 µM), actives largely listed as inhibitors; actives 2.6% (n = 220,000); AID 1347165; note: potency is the fitted concentration of half-maximal effect; 0% is about no effect; nearly all actives have a fitted effect of over 70% in size
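Coupled FDH/NAD⁺ fluorescence readout. KDM5BΔAP 200 nM final; compound titration, 10 min RT preincubation; substrate mix 12.5 µM H3K4me3, 25 µM 2-OG, 50 µM Fe(II), 100 µM ascorbate, 0.25 mM NAD⁺, 0.25 U/mL FDH; ΔRFU over 30 min.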
* hit, by the source's call; i = inactive; ? = inconclusive; · = no result given; [ ] = another dose, or the depositor's remark. This is a sample that favours compounds with a hit; in the whole collection about 2.9% have one here. Unless noted, calls come from the whole dose curve; as a rule, active = well fitted curve in the direction sought with a large enough effect; inconclusive = small, poorly fitted or top-dose-only effect, or another doubt; inactive = no such curve, though single readings can be large; an effect the other way counts as inactive or inconclusive.

SMILES	SNCA viab count	SNCA expr inhib	IP6K1 inh	KDM5B inh
CC1CCCCC1NC(=O)c1cc(-c2ccccc2C(F)(F)F)nc2c1cnn2C (centres undefined)	·	·	-4	·
CC(C)NC(=O)c1cc(-c2ccc(F)cc2)nc2c1cnn2C	·	·	-4	·
Cc1cc2c(-c3ccc(S(C)(=O)=O)cc3)nc(-c3c(C)noc3C)cc2[nH]1	-2%[87.6 µM]	55%[87.6 µM]	-19	35µM*
CCCCS(=O)(=O)N1CCc2n[nH]c(=O)n2CC1	-1%	-7%	-13	20µM*
CN(C)Cc1ccc(-c2cc3c(ccn3C)c(C(=O)NCc3cccnc3)n2)cc1	-24%[87.6 µM]	5%[87.6 µM]	4	i
CC(=O)NCc1ccc(S(=O)(=O)N2CCN(c3ccccn3)CC2)cc1	·	·	·	i
O=C(NCCc1ccccn1)c1cccnc1OC1CCNCC1	13%	126%	16	28µM*
CC(=O)N1CCCN(c2cc(Cl)nc3ccnn23)CC1	10%[87.6 µM]	33%[87.6 µM]	30	i
Cc1ccc2c(C(=O)NC3CCN(C)CC3)cc(NC(=O)C3CCC3)cc2n1	-1%	-6%	4	22µM*
CCCCn1c(=O)[nH]c(=O)c2c1nc(COC(=O)C1CCCCC1)n2CC	·	·	·	i
c1cc2c(cc1-c1csc(NC3CC3)n1)OCCCO2	·	·	·	i
O=C(NCc1cccs1)C1CCN(C(=O)c2ccc(-c3cccs3)cc2)CC1	·	·	-17	·
COc1cccc(-c2cn3cc(C(=O)NCCc4ccccc4)nc3s2)c1	-5%	10%	8	·
Cc1ccc(SC(C)C(=O)NC(C(C)C)C(C)C)cc1 (centres undefined)	·	·	·	i
COc1cccc(NC(=O)Cn2c(C)ccc(NC(=O)Nc3ccc(C)cc3)c2=O)c1	-1%	106%	-6	28µM*
Cc1cc(C)cc(NC(=O)N2CCC(F)(c3nc(-c4ccncc4)no3)CC2)c1	-9%	-17%	25	·
CN(Cc1ccccc1)C(=O)C1(C)CCCc2cnc(N(C)C)nc21 (centres undefined)	-4%[87.6 µM]	-9%[87.6 µM]	-3	32µM*
Cc1ccnc(CC(C)N(C)C(=O)c2cc(-c3cnn(C)c3)nc3ccccc23)c1 (centres undefined)	1%	-2%	34	22µM*
Cc1ccc(NC(=O)c2ccc(Cl)cc2Cl)nc1	·	·	·	i
O=C(NCc1ccccc1)C1CCCN(Cc2cccc(-c3ccsc3)c2)C1 (centres undefined)	·	·	-12	·
COc1ccc(-c2cc3c(ccn3C)c(C(=O)NCc3cccnc3)n2)cc1OC	-20%[87.6 µM]	60%[87.6 µM]	0	35µM*
CC(C)C[C@@H]1N[C@H](C(=O)N2CCN(C)CC2)Cc2c[nH]c3cccc1c23	8%[87.6 µM]	6%[87.6 µM]	4	32µM*
O=C(c1cccc2[nH]ccc12)N1CC[C@@H]2COCCN(Cc3ccncc3)[C@@H]2C1	-3%	-16%	0	28µM*
CN(C)C[C@@H]1CN(c2ccccn2)C[C@H]1NC(=O)c1ccoc1	1%	0%	9	28µM*
CC1(C)[C@H]2CC[C@@H](CNC(=O)c3cccc4[nH]ccc34)[C@@H]1C2	0%[87.6 µM]	-27%[87.6 µM]	9	32µM*
SMILES	SNCA viab count	SNCA expr inhib	IP6K1 inh	KDM5B inh
c1cncc(-c2ccnc(N3CCCOC(Cn4cccn4)C3)n2)c1 (centres undefined)	-3%	-16%	-17	25µM*
Cc1nn(-c2ccccc2)c2c1C(C1CC1)N(C1CN(C(=O)c3cccnc3)C1)C2=O (centres undefined)	·	·	-1	·
Cc1ccc(SCc2ccc(C(=O)Nc3ccccc3C(C)C)cc2)cc1	·	·	·	i
O=C(c1cc(-c2cccc(C(F)(F)F)c2)c2cccn2n1)N1CCOCC1	-11%	?	2	·
CN(C)c1cc(=O)c2ccnc(-c3ccccc3F)c2o1	0%[87.6 µM]	-13%[87.6 µM]	-20	i
C[S+](=O)([O-])c1ccc(-c2nccc3c(=O)cc(-c4cccnc4)oc23)cc1	7%[87.6 µM]	-5%[87.6 µM]	-23	35µM*
O=C(Nc1ccccc1)N1CCN(Cc2ccccc2-c2cccnc2)CC1	-5%[12.5 µM]	-6%	5	·
CN(C)c1ccc(C(=O)N[C@H]2C[C@@H](c3nc(-c4ccc5ccccc5c4)no3)N(C)C2)cc1	-11%	25%	9	35µM*
CCCn1cc2c3c(cccc31)CN(C(=O)COc1ccccc1)CC2	-3%	-20%	28	32µM*
CCc1nc2ccc(C(=O)NCc3cccc(Br)c3)cc2nc1CC	?	61%	10	?
C[C@@H](NC(=O)Nc1ccc(Cl)cc1)c1onc(-c2ccccc2)c1C(=O)O	4%[87.6 µM]	1%[87.6 µM]	3	i
COc1ccc(-c2cc3c(nc2-c2ccccc2)nc(C(=O)NCCN(C)C)n3C)cn1	-4%[87.6 µM]	-30%[87.6 µM]	3	i
CCCS(=O)(=O)N1CCc2n[nH]c(=O)n2CC1	6%	?	-6	i
COc1ccc(-c2cc(C(=O)NC3CCOC3)c3cnn(C)c3n2)cc1 (centres undefined)	·	·	-3	·
O=[S+]1([O-])NCC2(CCCN(Cc3ccc(OC(F)(F)F)cc3)C2)Nc2ccccc21 (centres undefined)	-10%	?	30	i
O=C(c1cccc2[nH]ccc12)N1CC[C@@H]2COCCN(Cc3cccnc3)[C@@H]2C1	-4%	1%	-1	18µM*
Cc1nc2ccc(NC(=O)CC3C=CCC3)cc2s1 (centres undefined)	·	·	·	i
O=C1CC(c2noc(-c3nccc4ccccc34)n2)CN1C1CCCCC1 (centres undefined)	-12%	-3%	27	22µM*
O=C(c1nc(-c2ccc(F)cc2)c2ccccn12)N1CCOCC1	5%[87.6 µM]	-7%[87.6 µM]	-4	32µM*
O=C(NCc1cccc(F)c1)c1ccc2nccn2c1	0%[87.6 µM]	-3%[87.6 µM]	12	·
Cc1ccc(C(=O)N2CCC(N3CCCCCC3=O)CC2)cc1	-4%[87.6 µM]	-17%[87.6 µM]	21	35µM*
Cc1noc(C)c1[S+](=O)([O-])N1CCN(C(=O)c2nc3cccnc3n(CC(C)C)c2=O)CC1	9%	7%	-11	·
COc1ccc(/C=C/c2ccc3cccc([N+](=O)[O-])c3n2)cc1O	·	·	·	i
Cn1nc(-c2cccc(F)c2)c(N2CCCCC2)c1NC(=O)c1ccccc1F	-13%	-4%	2	·
CC(NC(=O)c1ccc2nnc(Cc3ccco3)n2c1)c1ccc(F)cc1 (centres undefined)	4%	2%	-3	·
CC(C)c1ccc(OCc2nn3c(=O)c4ccccc4nc3s2)cc1	·	·	·	i
COc1cccc(-c2ccc(CN3CCCC(NC(=O)Nc4ccccc4)C3)cc2)c1 (centres undefined)	-5%	20%	-1	·
O=C(NCc1ccc(C(F)(F)F)cc1)C1(c2ccc(Cl)cc2)CCOCC1	·	·	10	·
COc1ncccc1-c1nccc2c(=O)cc(N3CCOCC3)oc12	-6%[87.6 µM]	8%[87.6 µM]	12	40µM*
